Results reported in PubChem BioAssay (Tox21).
Inconclusive results are not listed. The source made the active and inactive calls. Unless noted, calls follow the shape of the dose curve; as a rule, active = well fitted curve in the direction sought with a large enough effect in the repeat runs; inconclusive = weak or mixed curves; inactive = flat fitted curve, though single readings scatter.

Experiments:
[1] = qHTS assay to test for compound auto fluorescence at 535 nm (green) in HEK293 cells (AID 720680)
[2] = qHTS assay to test for compound auto fluorescence at 460 nm (blue) in HEK293 cell free culture (AID 720681)
Summary of the method: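 Test compounds were pinned into cell-free culture medium (DMEM with 10% FBS) and fluorescence was read directly at Ex/Em 405/460 nm. Signals were expressed as fluorescence equivalents of triamterene, with DMSO vehicle as control.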

[3] = qHTS assay to test for compound auto fluorescence at 535 nm (green) in HEK293 cell free culture (AID 720682)
Summary of the method: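 DMEM + 10% FBS, cell-free; cpd or DMSO pinned in; Ex485/Em535 read; output as fluorescein-equivalent signal.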

[4] = qHTS assay to test for compound auto fluorescence at 590 nm (red) in HEK293 cell free culture (AID 720683)
Summary of the method: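 Tox21 10K library compounds were pinned into cell-free DMEM with 10% FBS and fluorescence was read at excitation 540 nm. Activity is expressed as Rose Bengal sodium equivalency.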

[5] = qHTS assay to test for compound auto fluorescence at 590 nm (red) in HepG2 cell free culture (AID 720684)
Summary of the method: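 Red fluorescence (540 nm excitation, 590 nm emission) was measured after compound transfer into cell-free MEM supplemented with 10% FBS. Values are equivalencies against Rose Bengal sodium.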

[6] = qHTS assay to test for compound auto fluorescence at 460 nm (blue) in HepG2 cell free culture (AID 720685)
Summary of the method: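 Compound (23 nL) or DMSO pinned into cell-free MEM with 10% FBS; blue fluorescence read at 405/460 nm excitation/emission, expressed as auto-fluorescence equivalency to triamterene.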

[7] = qHTS assay to test for compound auto fluorescence at 460 nm (blue) in HepG2 cells (AID 720687)
Summary of the method: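 Cells (2,000/well in MEM with 10% FBS) attached overnight at 37 C, then were exposed to compound or DMSO for 1 hr at 37 C, 5% CO2. Fluorescence read at Ex/Em 405/460 nm, expressed as triamterene-equivalent signal.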

[8] = qHTS assay to test for compound auto fluorescence at 535 nm (green) in HepG2 cell free culture (AID 720686)
[9] = target: Glucocorticoid receptor (Homo sapiens) (UniProt P04150); assay: qHTS assay to identify small molecule agonists of the glucocorticoid receptor (GR) signaling pathway (AID 720691; active = well fitted activation curve with a large enough effect in the signal ratio in the repeat runs, not every such curve was filed as active; the % refers to the signal ratio); details: GR-bla HeLa, beta-lactamase reporter ratio, 18 h; activation: at 62.4 µM (top of the series)
Summary of the method: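 Fluorescence intensity from LiveBLAzer B/G FRET substrate (2 h, room temperature) reports beta-lactamase expression driven by the glucocorticoid response element in GR-bla HeLa cells after 18 h compound exposure at 37 C.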

[10] = target: Glucocorticoid receptor (Homo sapiens) (UniProt P04150); assay: qHTS assay to identify small molecule antagonists of the glucocorticoid receptor (GR) signaling pathway (AID 720692; active = well fitted inhibition curve with a large enough effect in the signal ratio in the repeat runs, not every such curve was filed as active; the % refers to the signal ratio)
Summary of the method: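 HeLa GR-bla cells; cmpd + dex 5 nM final, 18 h 37 C; LiveBLAzer B/G FRET substrate 2 h RT; fluorescence intensity read. Antagonist mode, qHTS.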

Measured: Potency

Chain of Glucocorticoid receptor (Homo sapiens) (P04150 whole entry, looked up): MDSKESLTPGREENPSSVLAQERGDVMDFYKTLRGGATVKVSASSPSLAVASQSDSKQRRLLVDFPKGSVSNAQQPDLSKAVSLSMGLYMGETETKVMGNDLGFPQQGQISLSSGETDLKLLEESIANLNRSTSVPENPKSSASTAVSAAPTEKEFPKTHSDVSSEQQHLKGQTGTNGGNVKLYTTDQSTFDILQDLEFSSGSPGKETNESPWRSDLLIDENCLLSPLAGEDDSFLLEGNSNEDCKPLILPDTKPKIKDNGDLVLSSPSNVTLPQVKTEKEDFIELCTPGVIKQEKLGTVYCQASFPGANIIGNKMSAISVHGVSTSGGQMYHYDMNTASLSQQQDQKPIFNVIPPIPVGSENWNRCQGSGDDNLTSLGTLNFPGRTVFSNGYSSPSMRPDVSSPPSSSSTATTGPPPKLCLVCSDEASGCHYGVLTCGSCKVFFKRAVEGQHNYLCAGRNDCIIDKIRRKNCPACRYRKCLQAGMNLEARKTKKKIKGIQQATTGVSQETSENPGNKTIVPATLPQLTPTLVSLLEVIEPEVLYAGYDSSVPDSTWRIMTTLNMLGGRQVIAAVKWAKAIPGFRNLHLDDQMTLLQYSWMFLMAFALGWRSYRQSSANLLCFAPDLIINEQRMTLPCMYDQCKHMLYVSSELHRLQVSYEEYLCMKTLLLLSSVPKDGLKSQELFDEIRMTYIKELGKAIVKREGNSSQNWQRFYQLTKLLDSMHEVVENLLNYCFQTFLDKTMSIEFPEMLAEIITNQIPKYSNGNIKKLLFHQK

C=C1CC[C@H](O)CC1=C/C=C1\CCC[C@]2(C)[C@@H]([C@H](C)CCCC(C)(C)O)CC[C@@H]12
not listed: [8] | [9] | [10]
inactive: all other assays above

O=C(OC1C[C@@H]2CC3C[C@H](C1)N2CC3=O)c1c[nH]c2ccccc12 (some centres not stated)
not listed: [7]
inactive: all other assays above

Nc1ccn(C[C@@H](CO)OCP(=O)(O)O)c(=O)n1
not listed: [7]
inactive: all other assays above

CO/N=C(\C(=O)N[C@@H]1C(=O)N2C(C(=O)OCOC(=O)C(C)(C)C)=C(/C=C\c3scnc3C)CS[C@H]12)c1csc(N)n1
not listed: [7]
inactive: all other assays above

O=C(CO)[C@@H](O)[C@H](O)[C@@H](O)C(=O)O
not listed: [7] | [10]
inactive: all other assays above

CCSc1ccc2c(c1)N(CCCN1CCN(C)CC1)c1ccccc1S2
not listed: [8] | [9] | [10]
inactive: all other assays above

CCCCCCCC(=O)CC[C@@H]1[C@@H](C/C=C\CCCC(=O)OC(C)C)[C@@H](O)C[C@H]1O
not listed: [8] | [9] | [10]
inactive: all other assays above

CC1CCC(NC(=O)N(CCCl)N=O)CC1 (configuration not stated)
not listed: [7]
inactive: all other assays above

CO[C@@H]1[C@@H](O[C@@H]2O[C@H](C)[C@@H](O[C@H]3C[C@@](C)(O)[C@@H](OC(=O)CC(C)C)[C@H](C)O3)[C@H](N(C)C)[C@H]2O)[C@@H](CC=O)C[C@@H](C)C(=O)/C=C/C2OC2C[C@@H](C)OC(=O)C[C@H]1OC(C)=O (some centres not stated)
not listed: [8] | [9] | [10]
inactive: all other assays above

CC(=O)Nc1c(I)c(C(=O)N[C@H]2C(O)O[C@H](CO)[C@@H](O)[C@@H]2O)c(I)c(N(C)C(C)=O)c1I (some centres not stated)
not listed: [7] | [10]
inactive: all other assays above

CC[C@H](C)[C@@H]1NC(=O)[C@H](Cc2ccc(O)cc2)NC(=O)[C@@H](N)CSSC[C@@H](C(=O)N2CCC[C@H]2C(=O)N[C@@H](CC(C)C)C(=O)NCC(N)=O)NC(=O)[C@H](CC(N)=O)NC(=O)[C@H](CCC(N)=O)NC1=O
not listed: [7]
inactive: all other assays above

CCCCCCCCCCCCCCCCCCOP(=O)([O-])OC1CC[N+](C)(C)CC1
not listed: [7]
inactive: all other assays above

CN1CCN(CCCN2c3ccccc3Sc3ccccc32)CC1
not listed: [7]
inactive: all other assays above

CO[C@H]1C[C@H](O[C@@H]2/C(C)=C/C[C@@H]3C[C@@H](C[C@]4(CC[C@H](C)[C@@H](C5CCCCC5)O4)O3)OC(=O)[C@@H]3C=C(C)/C(=N/O)[C@H]4OC/C(=C\C=C\[C@@H]2C)[C@]43O)O[C@@H](C)[C@@H]1O
not listed: [7]
inactive: all other assays above

C[C@@H]1C/C=C/C=C/C=C/C=C/[C@H](O[C@@H]2O[C@H](C)[C@@H](O)[C@H](N)[C@@H]2O)C[C@@H]2O[C@](O)(C[C@@H](O)C[C@H]3O[C@@H]3/C=C/C(=O)O1)C[C@H](O)[C@H]2C(=O)O
not listed: [7]
inactive: all other assays above

O=c1[nH]cnc2[nH]cc(CN3CCCCC3)c12
not listed: [7]
inactive: all other assays above

O=C1CCC(=O)N1CO
not listed: [7]
inactive: all other assays above

CCOC(=O)C1=C(COCCN)NC(C)=C(C(=O)OC)C1c1ccccc1Cl (configuration not stated)
not listed: [9]
inactive: all other assays above

CCN(CC)c1ccc(N=Nc2ccc(S(=O)(=O)N(C)C)cc2)c(S(=O)(=O)NCC[n+]2ccccc2)c1
not listed: [7]
inactive: all other assays above

NC[C@@H]1O[C@H](O[C@H]2[C@@H](O)[C@H](O[C@@H]3[C@@H](O)[C@H](N)C[C@H](N)[C@H]3O[C@H]3O[C@H](CN)[C@@H](O)[C@H](O)[C@H]3N)O[C@@H]2CO)[C@H](N)[C@@H](O)[C@@H]1O
not listed: [8] | [9] | [10]
inactive: all other assays above

O=S(=O)(O)c1cc(O)c2c(N=Nc3ccc(Nc4ccccc4)c4c(S(=O)(=O)O)cccc34)cc(S(=O)(=O)O)cc2c1
not listed: [7]
inactive: all other assays above
